Active and inactive are the calls of the source.
Experiments:
[1] = small molecules captured by biotinylated probe aFSTL3 – biochemical, small-molecule microarray, fluorescence 635/667, stem cell growth factor project, primary screen (AID 1064); conditions: higher = more signal;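 note: measures binding of the biotinylated anti-FSTL3 antibody to printed compounds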
[2] = binders from COS7 lysate, DM2A8 probe, primary screen, torsin A project, cell lysate, small-molecule microarray, fluorescence 635/667 (AID 1065); conditions: higher = more signal, COS7 lysate expressing mutant human TOR1A
[3] = small molecules captured by biotinylated probe aFGF2 – biochemical, small-molecule microarray, fluorescence 635/667, stem cell growth factor project, primary screen (AID 1067); conditions: higher = more signal;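 note: measures binding of biotinylated aFGF2 protein to printed compounds on slides; z-score merges feature fluorescence and signal-to-noise across triplicate slides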
[4] = small molecules captured by biotinylated probe aFGF10 – biochemical, small-molecule microarray, fluorescence 635/667, stem cell growth factor project, primary screen (AID 1071); conditions: higher = more signal;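 note: score merges 667 nm spot intensity and signal to noise from triplicate slides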
[5] = biological target: Neurogenic locus notch homolog protein 2 (Homo sapiens) (UniProt Q04721); assay: small molecules binding Notch2 protein – biochemical, small-molecule microarray, 635 nm fluorescence, stem cell growth factors, primary screen (AID 1073); conditions: higher = more signal
[6] = biological target: Pro-neuregulin-1, membrane-bound isoform (Homo sapiens) (UniProt Q02297); assay: small molecules binding neuregulin-1 protein – biochemical, small-molecule microarray, fluorescence 635/667, psychiatric disease protein project, primary screen (AID 1075); conditions: NRG1 binding, 635 nm fluorescence, higher = more signal;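 note: score combines 667 nm spot fluorescence with signal to noise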
[7] = tested on: Neuregulin-1 EGF-like domain; assay: small molecules binding NRG1 EGF domain – biochemical, small-molecule microarray, 635 nm fluorescence, primary screen (AID 1081); conditions: higher = more signal;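 note: binding of the protein to compounds printed on small-molecule microarray slides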
[8] = FRG1 expression reporter modulators in myotubes – cell-based, C2C12 myotubes, firefly/Renilla luciferase, luminescence, FRG1 inhibition for FSHD, primary screen (AID 1084); conditions: FRG1 promoter luciferase, higher = more signal, called active from +8 up or from −8 down
[9] = small molecules captured by biotinylated probe aFST – biochemical, small-molecule microarray, fluorescence 635/667, stem cell growth factor project, primary screen (AID 1086); conditions: higher = more signal;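 note: score merges 667 nm fluorescence with signal-to-noise of each printed compound spot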
[10] = binders of probe aHhip on microarray, primary screen, stem cell growth factor project, biochemical, small-molecule microarray, fluorescence 635/667 (AID 1087); conditions: higher = more signal;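 note: score merges spot fluorescence at 667nm with spot signal to noise ratio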
[11] = tested on: PRMT1 (protein arginine N-methyltransferase 1); assay: small molecules binding arginine methyltransferase PRMT1 – biochemical, small-molecule microarray, 635 nm fluorescence, primary screen (AID 1088); conditions: higher = more signal;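 note: binding of Prmt1 protein to compounds spotted on small-molecule microarray slides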
[12] = growth effects on S. cerevisiae YJM789 – YJM789 clinical isolate, OD600, 24 h, basal, primary screen (AID 1089); conditions: higher = more signal, called active from +8 up or from −8 down;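 note: growth of clinical yeast isolate S. cerevisiae YJM 789 seeded 1000 cells per well; test concentration not given here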
[13] = S. pombe growth modifiers, basal conditions – strain 972, OD600, 24 h, no modulator, primary screen (AID 1090);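 note: basal condition with compound alone and no growth modifier present; test concentration not given here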; conditions: S. pombe 972 growth, higher = more signal, called active from +8 up or from −8 down
[14] = budding yeast growth modifiers under rapamycin – strain BY4716, OD600, 96 h, primary screen (AID 1091); note: test concentration not given here; conditions: S. cerevisiae BY4716 + rapamycin, higher = more signal, called active from +8 up or from −8 down
[15] = biological target: Torsin-1A-interacting protein 2 (Homo sapiens) (UniProt Q8NFQ8); assay: small molecules binding lysate-expressed LULL1 – cell lysate, human LULL1 lysate, 635/667 nm fluorescence, primary screen (AID 1092); conditions: small-molecule microarray, hLULL1 lysate binding, 635 nm fluorescence; higher = more signal;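 note: probe is lysate of COS7 cells overexpressing human LULL1; score merges per-feature 667 nm fluorescence with signal-to-noise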
[16] = optical density change of DRC41 E. coli – strain DRC41, OD650, 24 h, E. coli filamentation project, primary screen (AID 1093);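 note: MC1000 strain lacking acrAB efflux and sulA so SOS filamentation is blocked; test concentration not given here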; conditions: E. coli DRC41 growth, higher = more signal, called active from +8 up or from −8 down
[17] = probe aLefty2 binding to arrayed compounds – biochemical, biotinylated probe, 635/667 nm fluorescence, primary screen (AID 1094); conditions: small-molecule microarray, higher = more signal;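 note: score merges spot fluorescence near 667 nm with spot signal-to-noise ratio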
[18] = tested on: Noggin (protein binding on small-molecule microarray); assay: small molecules binding Noggin protein – biochemical, 635/667 nm fluorescence, primary screen (AID 1095); conditions: 635 nm fluorescence, higher = more signal;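 note: score merges 667 nm feature fluorescence with signal to noise over triplicate slides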
[19] = biological target: Neurogenic locus notch homolog protein 3 (Homo sapiens) (UniProt Q9UM47); assay: small molecules binding NOTCH3 protein – biochemical, 635/667 nm fluorescence, primary screen (AID 1096); conditions: small-molecule microarray, 635 nm fluorescence, higher = more signal
[20] = probe aEGFR binding to arrayed compounds – biochemical, biotinylated probe, 635/667 nm fluorescence, primary screen (AID 1097); conditions: small-molecule microarray, higher = more signal;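 note: probe is a biotinylated anti-EGFR antibody binding compounds printed on slides; score combines fluorescence near 667 nm and signal to noise of each spot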

Sequence of Torsin-1A-interacting protein 2 (Homo sapiens) (Q8NFQ8 whole entry, looked up): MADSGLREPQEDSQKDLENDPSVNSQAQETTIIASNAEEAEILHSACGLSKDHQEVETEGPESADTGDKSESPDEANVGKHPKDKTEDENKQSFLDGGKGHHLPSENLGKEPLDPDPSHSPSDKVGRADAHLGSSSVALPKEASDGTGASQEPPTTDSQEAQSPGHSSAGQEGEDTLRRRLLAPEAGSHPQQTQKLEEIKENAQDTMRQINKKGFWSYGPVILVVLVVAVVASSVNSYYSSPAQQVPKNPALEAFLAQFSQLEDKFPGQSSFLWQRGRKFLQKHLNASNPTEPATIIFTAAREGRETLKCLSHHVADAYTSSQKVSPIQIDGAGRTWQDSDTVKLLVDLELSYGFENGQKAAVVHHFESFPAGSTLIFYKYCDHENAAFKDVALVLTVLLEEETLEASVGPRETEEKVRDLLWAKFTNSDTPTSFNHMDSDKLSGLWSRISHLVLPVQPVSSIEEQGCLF
Sequence of Neurogenic locus notch homolog protein 2 (Homo sapiens) (Q04721 whole entry, looked up, canonical isoform): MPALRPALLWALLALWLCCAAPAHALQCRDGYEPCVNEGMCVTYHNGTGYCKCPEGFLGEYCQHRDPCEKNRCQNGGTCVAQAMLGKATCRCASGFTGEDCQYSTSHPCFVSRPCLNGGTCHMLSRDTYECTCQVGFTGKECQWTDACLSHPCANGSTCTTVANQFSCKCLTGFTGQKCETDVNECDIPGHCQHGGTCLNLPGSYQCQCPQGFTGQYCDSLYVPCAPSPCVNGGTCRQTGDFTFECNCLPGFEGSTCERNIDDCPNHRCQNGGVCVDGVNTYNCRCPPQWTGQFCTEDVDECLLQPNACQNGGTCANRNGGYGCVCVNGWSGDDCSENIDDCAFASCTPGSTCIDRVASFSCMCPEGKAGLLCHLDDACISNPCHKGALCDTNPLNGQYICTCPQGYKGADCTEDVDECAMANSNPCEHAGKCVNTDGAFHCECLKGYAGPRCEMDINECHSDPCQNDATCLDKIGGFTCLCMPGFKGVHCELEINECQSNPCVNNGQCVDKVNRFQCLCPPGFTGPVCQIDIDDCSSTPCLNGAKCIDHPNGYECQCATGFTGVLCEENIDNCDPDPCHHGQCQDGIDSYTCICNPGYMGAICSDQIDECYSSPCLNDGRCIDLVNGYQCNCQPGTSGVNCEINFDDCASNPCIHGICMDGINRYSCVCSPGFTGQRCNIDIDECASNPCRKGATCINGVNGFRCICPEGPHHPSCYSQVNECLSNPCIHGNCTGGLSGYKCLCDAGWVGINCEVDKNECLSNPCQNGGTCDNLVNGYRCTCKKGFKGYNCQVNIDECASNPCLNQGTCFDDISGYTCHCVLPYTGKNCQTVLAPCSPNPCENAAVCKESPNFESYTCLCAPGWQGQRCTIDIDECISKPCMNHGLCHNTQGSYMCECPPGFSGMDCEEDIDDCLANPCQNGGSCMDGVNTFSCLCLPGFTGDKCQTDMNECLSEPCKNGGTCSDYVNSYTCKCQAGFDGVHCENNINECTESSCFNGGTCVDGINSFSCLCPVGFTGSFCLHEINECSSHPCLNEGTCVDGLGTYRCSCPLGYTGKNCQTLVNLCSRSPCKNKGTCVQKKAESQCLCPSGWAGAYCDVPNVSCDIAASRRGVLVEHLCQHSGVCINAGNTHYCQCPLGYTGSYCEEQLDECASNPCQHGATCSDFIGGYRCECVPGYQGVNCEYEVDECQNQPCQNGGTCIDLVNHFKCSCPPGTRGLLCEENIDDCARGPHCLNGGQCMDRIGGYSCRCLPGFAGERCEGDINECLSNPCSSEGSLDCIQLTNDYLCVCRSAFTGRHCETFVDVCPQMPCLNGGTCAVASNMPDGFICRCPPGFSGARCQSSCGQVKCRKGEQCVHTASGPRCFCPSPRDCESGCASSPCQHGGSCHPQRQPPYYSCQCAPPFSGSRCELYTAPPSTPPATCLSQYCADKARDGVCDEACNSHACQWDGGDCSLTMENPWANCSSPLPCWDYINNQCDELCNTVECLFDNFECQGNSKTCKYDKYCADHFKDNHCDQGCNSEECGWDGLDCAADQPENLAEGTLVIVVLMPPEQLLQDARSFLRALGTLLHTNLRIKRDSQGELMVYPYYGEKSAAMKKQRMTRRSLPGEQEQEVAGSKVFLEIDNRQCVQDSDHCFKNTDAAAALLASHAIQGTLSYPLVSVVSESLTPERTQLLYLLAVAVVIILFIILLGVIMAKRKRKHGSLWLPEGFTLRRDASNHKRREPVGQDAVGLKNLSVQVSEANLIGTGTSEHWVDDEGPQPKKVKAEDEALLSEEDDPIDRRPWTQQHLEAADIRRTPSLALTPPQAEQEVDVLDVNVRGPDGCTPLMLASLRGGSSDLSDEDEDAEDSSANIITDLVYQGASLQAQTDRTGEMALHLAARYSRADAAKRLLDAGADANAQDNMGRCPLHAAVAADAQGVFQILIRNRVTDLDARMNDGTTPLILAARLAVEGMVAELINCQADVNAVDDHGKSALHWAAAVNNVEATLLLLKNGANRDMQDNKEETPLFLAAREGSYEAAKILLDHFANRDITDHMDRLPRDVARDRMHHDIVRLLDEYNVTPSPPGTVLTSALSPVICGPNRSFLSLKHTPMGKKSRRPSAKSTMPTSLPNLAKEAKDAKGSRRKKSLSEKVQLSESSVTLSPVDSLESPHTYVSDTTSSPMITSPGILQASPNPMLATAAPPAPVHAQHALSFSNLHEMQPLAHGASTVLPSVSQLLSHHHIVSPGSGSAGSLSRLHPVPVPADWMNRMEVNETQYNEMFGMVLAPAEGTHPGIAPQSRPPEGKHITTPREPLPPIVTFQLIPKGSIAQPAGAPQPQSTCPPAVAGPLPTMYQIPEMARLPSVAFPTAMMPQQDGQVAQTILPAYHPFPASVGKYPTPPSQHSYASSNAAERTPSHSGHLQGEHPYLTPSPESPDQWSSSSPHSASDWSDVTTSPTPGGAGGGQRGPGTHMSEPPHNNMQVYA
Sequence of Pro-neuregulin-1, membrane-bound isoform (Homo sapiens) (Q02297 whole entry, looked up, the tested form may be a part, canonical isoform): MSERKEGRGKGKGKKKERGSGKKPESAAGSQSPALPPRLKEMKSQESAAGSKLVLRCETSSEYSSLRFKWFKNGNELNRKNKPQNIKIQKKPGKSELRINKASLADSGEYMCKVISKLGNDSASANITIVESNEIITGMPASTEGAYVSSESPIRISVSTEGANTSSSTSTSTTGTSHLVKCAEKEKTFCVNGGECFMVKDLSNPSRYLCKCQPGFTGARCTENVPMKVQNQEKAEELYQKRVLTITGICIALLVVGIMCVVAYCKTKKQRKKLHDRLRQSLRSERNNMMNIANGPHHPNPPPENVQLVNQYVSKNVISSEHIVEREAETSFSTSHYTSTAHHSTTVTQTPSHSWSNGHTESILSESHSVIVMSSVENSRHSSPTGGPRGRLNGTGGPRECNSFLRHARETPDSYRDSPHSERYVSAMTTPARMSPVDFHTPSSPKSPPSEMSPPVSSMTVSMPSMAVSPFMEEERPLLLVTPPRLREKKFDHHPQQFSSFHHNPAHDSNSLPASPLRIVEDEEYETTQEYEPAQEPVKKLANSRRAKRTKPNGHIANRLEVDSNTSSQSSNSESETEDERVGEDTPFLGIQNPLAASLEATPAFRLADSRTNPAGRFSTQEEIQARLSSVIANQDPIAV

Compound	composite z-score [1]	composite z-score [2]	composite z-score [3]	composite z-score [4]	composite z-score [5]	composite z-score [6]	composite z-score [7]	z-score [8]	composite z-score [9]	composite z-score [10]	composite z-score [11]	z-score [12]	z-score [13]	z-score [14]	composite z-score [15]	z-score [16]	composite z-score [17]	composite z-score [18]	composite z-score [19]	composite z-score [20]
O=C1O[C@@H](c2ccccc2)[C@@H](c2ccccc2)N2[C@@H](c3ccc(O)cc3)[C@]3(C(=O)Nc4ccccc43)[C@@H](C(=O)N3CCCCCCC3)[C@H]12	3.65	1.15	0.937	0.525	0.519	2.22	1.35	-4.16 (inactive)	2.99	1.07	1.54	0.964 (inactive)	0.295 (inactive)	1.9 (inactive)	4.32	0.271 (inactive)	1.54	0.589	0.896	1.13
COC(=O)c1c2oc(c1C(=O)OC)C(=O)N[C@H](Cc1ccccc1)Cn1nncc1C1(CCCCC1)NC(=O)N[C@H](CO)CC2	-0.442	0.158	-0.0853	0.108	0.0153	-0.0781	0.646	-1.33 (inactive)	0.233	-0.212	0.702	0.776 (inactive)	0.414 (inactive)	-0.178 (inactive)	1.03	1.17 (inactive)	-0.205	0.311	0.17	-0.115
COc1ccc(C#Cc2ccc3c(c2)[C@]2(C(=O)N3)[C@H](C(=O)N3CCc4cc(OC)c(OC)cc4C3)[C@H]3C(=O)O[C@H](c4ccccc4)[C@H](c4ccccc4)N3[C@@H]2c2ccc(OCCO)cc2)cc1	-0.304	0.487	0.0019	0.817	1.32	0.213	1.2	0.239 (inactive)	0.35	0.314	1.55	3.09 (inactive)	2.07 (inactive)	6.17 (inactive)	2.51	1.9 (inactive)	-0.0728	1.48	1.17	0.102
CC(C)(C)OC(=O)CC[C@@]1(C(N)=O)N=C(c2ccc(OCCCO)cc2)O[C@@H]1c1ccccc1N=[N+]=[N-]	0.0551	1.86	0.0354	1.23	1.46	0.798	1.36	3.06 (inactive)	0.18	-0.0645	1.16	0.745 (inactive)	-0.86 (inactive)	-0.579 (inactive)	3.41	0.77 (inactive)	0.0539	0.465	0.976	-0.019
[N-]=[N+]=NCc1ccccc1C[C@]1(C(=O)NCC(O)CO)COC(c2ccc(OCCCO)cc2)=N1 (stereo not given in full)	1.11	2.19	-0.033	-0.329	0.7	1	0.691	-1.03 (inactive)	1.1	-0.318	0.638	-0.319 (inactive)	-3.05 (inactive)	0.113 (inactive)	2.54	1.34 (inactive)	0.841	-0.185	-0.172	0.204
NC(=O)NCC#Cc1ccc2c(c1)[C@]1(C(=O)N2)[C@H](C(=O)NC[C@H](O)c2ccccc2)[C@H]2C(=O)O[C@H](c3ccccc3)[C@H](c3ccccc3)N2[C@@H]1c1ccccc1OCCO	-0.226	0.0051	-0.0934	0.0263	-0.686	1.21	0.997	-0.167 (inactive)	0.213	-0.0994	1.53	1.41 (inactive)	-0.133 (inactive)	2.44 (inactive)	2.35	2.02 (inactive)	-0.186	0.307	0.927	-0.167
C=CCN1Cc2ccccc2C[C@@]2(COC(c3ccc(OCCCO)cc3)=N2)C1=O	1.12	0.391	-0.0159	0.0999	1.19	1.05	1.31	-3.79 (inactive)	0.703	0.0749	1.5	-0.915 (inactive)	-4.77 (inactive)	0.817 (inactive)	2.3	1.42 (inactive)	0.247	0.34	0.454	0.052
[N-]=[N+]=NCc1ccccc1C[C@@]1(C(=O)NCc2ccccc2)N=C(c2ccc(OCCCO)cc2)O[C@@H]1c1ccccc1CN=[N+]=[N-]	0.705	0.425	0.107	0.809	0.933	0.926	1.05	-1.95 (inactive)	0.803	0.553	1.57	-1.34 (inactive)	0.0392 (inactive)	36 (active)	3.25	1.16 (inactive)	0.395	0.234	0.756	0.0157
CC(=O)NCCCC[C@@H]1NC(=O)[C@@H]2C[C@H](C(=O)NCCCCCC[N+](C)(C)C)[C@H](c3cccc(OCCO)c3)N2C1=O	-0.0722	1.23	-0.0098	0.498	0.0496	1.52	1.35	3.12 (inactive)	0.715	-0.0296	1.54	0.801 (inactive)	0.385 (inactive)	1.1 (inactive)	2.46	-0.104 (inactive)	0.0283	1.03	1.02	-0.115
CCCC[C@H]1C[C@@H]1[C@@H]1N(P(=O)(c2ccccc2)c2ccccc2)[C@](CO)(c2ccccc2)CC12CC2	0.488	-0.363	0.0231	0.106	1.44	0.936	1.05	0.273 (inactive)	1.03	0.235	-0.153	-0.485 (inactive)	-0.485 (inactive)	5.22 (inactive)	2.51	-1.08 (inactive)	0.325	-0.686	-0.318	0.0585

Reference: PubChem BioAssay
